EWS-Fli block: EWS/Fli transcriptional activity inhibition | A673 NR0B1-luciferase reporter, viability-normalised | inhibition, % at 12.6 µM | hit rate 0.67% among 350,000;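 active = mean inhibition of at least 50% after viability correction, with every replicate also passing that limit; inconclusive = mean reaches 50% but only one of two replicates passes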;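 note: firefly luciferase signal divided by Alamar Blue viability fluorescence both relative to DMSO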
MITF TRPM1 inh: MITF TRPM1 promoter inhibition in SK-MEL-5 cells | SK-MEL-5 TRPM1 promoter luciferase, 24 h | inhibition, % at 12.5 µM | AID 488899 | hit rate 0.83% among 330,000;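 active = mean inhibition across replicates of 60% or more, whatever share of single replicates reaches that level; inconclusive = some that reach 60%, reason not given; inactive = mean inhibition across replicates below 60%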
PGC1a acetyl inh: modulators of PGC1a acetylation. hit rate 0.17% among 350,000. inhibition, % at 15.6 µM. U2OS PGC1a acetylation, AlphaScreen anti-acetyl-lysine; with virally co-expressed GCN5 acetyltransferase;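 active = every replicate shows inhibition of at least 40%; inconclusive = mean inhibition at least 40% but some replicate below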
EBV LMP1 NFkB: reduces LMP1-driven NF-kappaB luciferase signal | LMP1-induced NF-kappaB luciferase reporter cells, luminescence | inhibition, % at 12.5 µM | hit rate 0.69% among 350,000; in the data active = inhibition above about 41%; inconclusive = no clear call, values can overlap the other calls
PAX8 inh HTS: inhibitors of PAX8 transcriptional activity in RMG-I cells; AID 652154; inhibition, % at 12.6 µM; RMG-I TPO-luciferase reporter, SteadyGlo, 24 h; hit rate 1.2% among 360,000;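 active = mean replicate inhibition at least 60% with every replicate also reaching 60%; inconclusive = only one of the two criteria is met; inactive = mean below 60% and not all replicates reaching 60%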;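 note: luciferase light reporting Pax8 driven TPO promoter activity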
LGR2 antag: Drosophila LGR2 receptor signaling inhibition; inhibition, % at 9.99 µM; HEK293 LGR2, CRE-luciferase, bursicon-stimulated, 4 h; AID 720647; hit rate 0.35% among 380,000;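 active = drop in luminescence signal, shown as inhibition above about 50% in the replicate tests, limit read from the data, passing the limit was not always enough; inconclusive = probably only some replicates passing the limit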;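 note: agonist challenge used bursicon conditioned medium at about half maximal strength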
A number is an active result. The list is not random: actives were taken first. Their share in the collection is about 2.2%.

Screening N#C[C@H]1[C@@H](c2ccc(-c3cccc(F)c3)cc2)[C@@H](CO)N1C(=O)NC1CCCCC1 returned PGC1a acetyl inh inactive, PAX8 inh HTS 68 and LGR2 antag inactive.
For O=C(CSc1nnc(-c2ccc(F)cc2)c2ccccc12)Nc1cccc(Cl)c1 the results were EWS-Fli block inactive, MITF TRPM1 inh inactive, EBV LMP1 NFkB inactive, PAX8 inh HTS inactive and LGR2 antag inactive.
`COc1ccc(NC(=O)N[C@H]2C=C[C@@H](CC(=O)NC3CCC3)O[C@H]2CO)cc1` gave EWS-Fli block inactive, PGC1a acetyl inh inactive, PAX8 inh HTS inactive and LGR2 antag inactive.
Screening O=C(N/N=C/c1ccc(O)cc1O)c1ccc(CN2C(=O)c3cccc4cccc2c34)cc1 returned EWS-Fli block inactive, MITF TRPM1 inh inactive, PGC1a acetyl inh inactive, EBV LMP1 NFkB 50, PAX8 inh HTS 67 and LGR2 antag inactive.
`C[C@@H]1CCCCO[C@H](CN(C)Cc2ccc(Cl)c(Cl)c2)[C@@H](C)CN([C@H](C)CO)C(=O)c2cc(NC(=O)CCCCCC(=O)Nc3ccccc3N)ccc2O1` gave EWS-Fli block inactive, PGC1a acetyl inh inactive, PAX8 inh HTS 73 and LGR2 antag inactive.
`CC1(C)Cc2c(ccc3ccccc23)/C(=C/C(=O)N2CCCCC2)N1` gave MITF TRPM1 inh inactive, PGC1a acetyl inh inactive, EBV LMP1 NFkB 58 and LGR2 antag inactive.
Screening CC(C)CC#Cc1cnc2c(c1)C(=O)N([C@H](C)CO)C[C@H](C)[C@H](CN(C)C(=O)CC1CC1)O2 returned EWS-Fli block inactive, PGC1a acetyl inh inactive and LGR2 antag inactive.
c1ccc(-c2cccc(-c3ccccn3)n2)nc1 was read as EWS-Fli block inactive, MITF TRPM1 inh inactive, PGC1a acetyl inh inactive, EBV LMP1 NFkB 53 and LGR2 antag inactive.
`C[C@@H]1CN([C@H](C)CO)C(=O)c2cccc(NC(=O)NC3CCCCC3)c2O[C@@H]1CN(C)Cc1ccc2c(c1)OCO2` gave EWS-Fli block inactive, PGC1a acetyl inh inactive, PAX8 inh HTS inactive and LGR2 antag inactive.
Screening O=C(N/N=C/c1ccccc1)c1c(O)c2ccccc2[nH]c1=O returned EWS-Fli block inactive, MITF TRPM1 inh inactive, EBV LMP1 NFkB inactive, PAX8 inh HTS inactive and LGR2 antag inactive.
For O=C(C[C@H]1C[C@@H]2c3cc(NC(=O)NC4CCCC4)ccc3O[C@@H]2[C@@H](CO)O1)NCc1ccccn1 the results were EWS-Fli block inactive, PGC1a acetyl inh inactive, PAX8 inh HTS inactive and LGR2 antag inactive.
For O=C(c1ccoc1)N1CCN(c2cc(-c3ccncc3)nc3cc(-c4cccc(Cl)c4)nn23)CC1 the results were EWS-Fli block inactive, PGC1a acetyl inh inactive, EBV LMP1 NFkB inactive, PAX8 inh HTS inactive and LGR2 antag inactive.
For Cn1nnnc1Sc1ncnc2scc(-c3ccc(Cl)cc3)c12 the results were EWS-Fli block inactive, MITF TRPM1 inh 90.3, PGC1a acetyl inh inactive, EBV LMP1 NFkB inactive, PAX8 inh HTS inactive and LGR2 antag 57.4.
O=C(C[C@@H]1CC[C@H]2[C@@H](COC[C@H](O)CN2CCc2ccccc2)O1)NCc1ccc(Oc2ccccc2)cc1 was read as EWS-Fli block inactive, PGC1a acetyl inh inactive, PAX8 inh HTS inactive and LGR2 antag inactive.
O=C(CCc1ccc(F)c(F)c1)NC1CCCN(Cc2ccc(Cl)cc2)C1 (centres undefined) was read as EWS-Fli block inactive, MITF TRPM1 inh inactive, EBV LMP1 NFkB 80, PAX8 inh HTS inactive and LGR2 antag inactive.
COc1ccc(S(=O)(=O)N2CCOc3ccccc32)cc1 was read as EWS-Fli block 55.8, MITF TRPM1 inh inactive, PGC1a acetyl inh inactive, EBV LMP1 NFkB inactive, PAX8 inh HTS inactive and LGR2 antag inactive.
`CN(C)c1ccc(/C=C/c2cccc[n+]2[O-])cc1` gave EWS-Fli block inactive, MITF TRPM1 inh inactive, PGC1a acetyl inh inactive, EBV LMP1 NFkB inactive and PAX8 inh HTS inactive.
`O=C(NCC1CCCO1)C(c1ccncc1)N(Cc1cccs1)C(=O)Cn1nnc(-c2ccc(F)cc2)n1` (centres undefined) gave EWS-Fli block inactive, MITF TRPM1 inh inactive, EBV LMP1 NFkB inactive and PAX8 inh HTS inactive.
Screening Clc1ccc(-n2nnnc2Sc2ncnc3sccc23)cc1 returned MITF TRPM1 inh 66, PGC1a acetyl inh inactive, EBV LMP1 NFkB 51 and LGR2 antag inactive.
Screening COCC(=O)N1C[C@H]2[C@@H](c3ccccc31)[C@H](CO)N2C(=O)c1ccncc1 returned EWS-Fli block inactive, PGC1a acetyl inh inactive, PAX8 inh HTS inactive and LGR2 antag inactive.
Cc1ccc(-n2nc(C)c(NC(=O)CCl)c2C)cc1C was read as MITF TRPM1 inh inactive, EBV LMP1 NFkB inactive, PAX8 inh HTS 112 and LGR2 antag inactive.
Screening Nc1nc(C(=O)N2CCOCC2)nn1S(=O)(=O)c1ccc(Cl)cc1 returned MITF TRPM1 inh inactive, PGC1a acetyl inh inactive, EBV LMP1 NFkB inactive and PAX8 inh HTS inactive.
Screening COc1ccc(S(=O)(=O)Nc2ccc3c(c2)C(=O)N([C@H](C)CO)C[C@H](C)[C@@H](CN(C)Cc2ccc(Cl)c(Cl)c2)OCCCC[C@@H](C)O3)cc1 returned EWS-Fli block inactive, PGC1a acetyl inh inactive, PAX8 inh HTS 94 and LGR2 antag inactive.
Screening CCOc1ccc(OCc2ccc(C(=O)N/N=C(\C)c3ccccn3)cc2)cc1 returned EWS-Fli block inactive, MITF TRPM1 inh inactive, PGC1a acetyl inh inactive, EBV LMP1 NFkB inactive, PAX8 inh HTS inactive and LGR2 antag inactive.
Screening CCC(=O)OCCNc1cc(Sc2nc3ccccc3[nH]2)c2nonc2c1[N+](=O)[O-] returned MITF TRPM1 inh 72.2, EBV LMP1 NFkB inactive, PAX8 inh HTS inactive and LGR2 antag inactive.
Screening Cc1noc(C)c1S(=O)(=O)N(C)C[C@H]1Oc2c(cccc2N(C)C)C(=O)N([C@@H](C)CO)C[C@@H]1C returned EWS-Fli block inactive, PGC1a acetyl inh inactive, PAX8 inh HTS inactive and LGR2 antag inactive.
C[C@H]1CN([C@@H](C)CO)S(=O)(=O)c2ccc(-c3ccncc3)cc2O[C@H]1CN(C)S(=O)(=O)c1ccccc1F was read as EWS-Fli block inactive, PGC1a acetyl inh inactive, PAX8 inh HTS inactive and LGR2 antag inactive.
O=C1C2C(C(=O)N1/N=C/c1ccc([N+](=O)[O-])o1)C1C=CC2C12CC2 (centres undefined) was read as MITF TRPM1 inh inactive, PGC1a acetyl inh inactive, EBV LMP1 NFkB inactive, PAX8 inh HTS inactive and LGR2 antag inactive.
`COCC(=O)N1CC2(C1)[C@H](c1ccc(C3=CCCC3)cc1)[C@H](CO)N2C(=O)COC` gave EWS-Fli block inactive, PGC1a acetyl inh inactive and LGR2 antag inactive.
For CC(=O)N1[C@@H]2c3ccc(C4=CCCC4)c(=O)n3C[C@H]1[C@H](CO)[C@H]2C(=O)NCC1CC1 the results were EWS-Fli block inactive and LGR2 antag inactive.

Screening data from PubChem.
